# From PubChem BioAssay (NCATS)
# Records with an inconclusive call do not appear. Calls of active or inactive are those of the source. Unless noted, calls come from the whole dose curve; as a rule, active = well fitted curve in the direction sought with a large enough effect; inconclusive = small, poorly fitted or top-dose-only effect, or another doubt; inactive = no such curve, though single readings can be large; an effect the other way counts as inactive or inconclusive.
# How the values were obtained:
# [1] = molecular target: Alpha-galactosidase A (Homo sapiens) (UniProt P06280); test: Counterscreen for Glucocerebrosidase Inhibitors: qHTS Assay for Human alpha-Galactosidase at pH 4.5 (AID 992); note: 0% is about no effect
# Summary of the method: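 Each compound is preincubated briefly with 2 nM enzyme before substrate addition (80 uM); plates then sit 20 min at ambient temperature, are quenched with 1M NaOH/1M glycine, and read fluorometrically.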
# [2] = molecular target: alpha-glucosidase (Oryza sativa, rice) (UniProt Q653V4); test: Counterscreen for Glucocerebrosidase Inhibitors: qHTS Assay for Rice alpha-Glucosidase at pH 5.0 (AID 997);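 note: 0% = full activity with enzyme and -100% = basal without enzyme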
# Summary of the method: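 Endpoint fluorogenic assay at pH 5.0: compounds (0.7 nM to 77 uM) titrated against 4 nM rice enzyme and 400 uM 4-MU-alpha-glucoside for 20 min at room temperature; NaOH/glycine stop, read ex 365/em 440 nm, Hill-fitted AC50.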
# [3] = Cell Viability - LYMP1-002 - Assay at 24 hr (AID 993); note: % is set by controls: 0 for no effect and ±100 for the full control effect
# Summary of the method: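 CellTiter-Glo luminescence (intracellular ATP) after 24 h compound exposure, 37 C, in LYMP1-002 human lymphoblastoid cells; decreased ATP taken as cytotoxicity. AC50 from standard Hill fit of concentration-response curves.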
# [4] = Cell Viability - LYMP1-002 - Assay at 40 hr (AID 994);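 note: 0% = DMSO only and full inhibition = 92 µM tetraoctylammonium bromide; nearly all actives have a fitted effect of over 60% in size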
# Summary of the method: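 qHTS cytotoxicity; 2500 cells/well, 5 hr 37 C settle, compound 40 hr 37 C. CellTiter-Glo, 30 min RT, luminescence (ATP). Concentration-response, Hill fit → AC50. Pos. ctrl tetraoctylammonium bromide.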
# [5] = qHTS Assay for Identification of Small Molecule Inducers of Hypoxia Response (AID 2120; active = well fitted curve in the direction sought with a large enough effect in the signal ratio, with a control signal flat, not every such curve was filed as active; the % refers to the signal ratio; note: 0% is about no effect)
# Summary of the method: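 Read-out: CCF4 FRET emission ratio 460nm/530nm (excitation 405nm), converted to %Activity, with AC50 fitted across a compound titration. ME-180 cells carried an HRE-driven beta-lactamase reporter; compound exposure 17 h, 37 degrees C.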
# [6] = molecular target: Estrogen receptor (Homo sapiens) (UniProt P03372); test: qHTS assay for small molecule antagonists of estrogen receptor alpha signaling (AID 588513; active = well fitted curve in the direction sought with a large enough effect in the signal ratio, with a control signal flat, not every such curve was filed as active; the % refers to the signal ratio; note: % is set by controls: 0 for no effect and ±100 for the full control effect)
# Summary of the method: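 ER-alpha-UAS-bla GripTite HEK 293 cells in medium with 2% charcoal/dextran-treated FBS were preincubated 4 h at 37 C, dosed with compound (1:2 titration), stimulated with 0.5nM 17-beta-estradiol for 18 h, then read by CCF4 beta-lactamase fluorescence.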
# [7] = molecular target: Estrogen receptor (Homo sapiens) (UniProt P03372); test: qHTS assay for small molecule agonists of estrogen receptor alpha signaling (AID 588514; calls by dose curve;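 note: 0% = vehicle only and 100% = reference agonist; nearly all actives have a fitted effect of over 70% in size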)
# Summary of the method: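 Read-out: CCF4 fluorescence from a beta-lactamase reporter in ER-alpha-UAS-bla HEK 293 cells after 18 hrs of compound exposure at 37 C. Normalized to 20 nM 17-beta-estradiol (100%) and DMSO (0%).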
# [8] = qHTS Assay for Lipid Storage Modulators (AID 1519; calls by dose curve; for activity change, negative = inhibition: % is set by controls: 0 for no effect and ±100 for the full control effect); conditions: Drosophila S3 cells, BODIPY lipid droplet/cell ratio, laser cytometry, cells loaded with oleic acid
# Summary of the method: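 Cells seeded at 5,000 per well were treated with compounds over a concentration series and loaded with oleic acid (400 uM, as added). Lipid droplet fluorescence (488 nm excitation, 500-530 nm channel) was read by laser-scanning cytometry and normalized to 20 uM Triacsin C.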
# [9] = molecular target: ATP-dependent 6-phosphofructokinase (Trypanosoma brucei brucei) (UniProt O15648); test: qHTS Assay to Find Inhibitors of T. brucei phosphofructokinase: hit validation (AID 492961);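 note: luminescence reports ADP formed as PFK phosphorylates fructose-6-phosphate with ATP; % is set by controls: 0 for no effect and ±100 for the full control effect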
# Summary of the method: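 PFK 1.25 nM, F6P 0.5 mM, ATP 0.1 mM, MgCl2 5 mM, 0.1 M TEA pH 8.0, Tween20 0.01%, BSA 0.1%; 45 min RT. ADP-Glo two-step detection, luminescence. qHTS titration; curve fitting with curve-class categorization.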
# [10] = molecular target: Ubiquitin carboxyl-terminal hydrolase 1 (Homo sapiens) (UniProt O94782); test: Inhibitors of USP1/UAF1: Pilot qHTS (AID 504865);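 note: rhodamine fluorescence freed from ubiquitin-rhodamine substrate followed over time; top concentration of the series differs between compounds; % is set by controls: 0 for no effect and ±100 for the full control effect; nearly all actives have a fitted effect of over 35% in size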
# Summary of the method: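 USP1/UAF1 complex (1nM) preincubated with compound 15 min at room temperature, then Ub-Rho substrate (150nM final) added. Fluorescence read kinetically at 480/540 nm, 6 reads every 60 seconds. Buffer: 50mM HEPES pH 7.8, 0.5mM EDTA, 0.1 mg/ml BSA, 1mM TCEP, 0.01% Tween-20.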
# Estrogen receptor (Homo sapiens), sequence (P03372 whole entry, looked up): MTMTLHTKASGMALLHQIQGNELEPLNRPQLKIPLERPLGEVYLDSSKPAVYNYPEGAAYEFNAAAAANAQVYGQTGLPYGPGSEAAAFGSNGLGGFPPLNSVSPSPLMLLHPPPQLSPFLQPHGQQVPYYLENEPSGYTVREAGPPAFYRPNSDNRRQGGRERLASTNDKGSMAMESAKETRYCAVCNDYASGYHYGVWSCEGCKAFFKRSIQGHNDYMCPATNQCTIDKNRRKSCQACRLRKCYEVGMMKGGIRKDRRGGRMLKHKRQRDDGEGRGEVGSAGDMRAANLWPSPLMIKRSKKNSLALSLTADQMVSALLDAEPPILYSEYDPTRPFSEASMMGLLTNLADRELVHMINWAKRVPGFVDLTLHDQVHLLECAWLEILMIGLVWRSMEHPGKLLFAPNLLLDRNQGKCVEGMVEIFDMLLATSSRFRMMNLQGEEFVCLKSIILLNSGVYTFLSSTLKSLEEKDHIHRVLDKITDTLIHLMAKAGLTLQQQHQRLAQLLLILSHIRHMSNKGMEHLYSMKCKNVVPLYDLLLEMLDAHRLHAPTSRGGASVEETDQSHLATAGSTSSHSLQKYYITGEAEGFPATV
# Ubiquitin carboxyl-terminal hydrolase 1 (Homo sapiens), sequence (O94782 whole entry, looked up): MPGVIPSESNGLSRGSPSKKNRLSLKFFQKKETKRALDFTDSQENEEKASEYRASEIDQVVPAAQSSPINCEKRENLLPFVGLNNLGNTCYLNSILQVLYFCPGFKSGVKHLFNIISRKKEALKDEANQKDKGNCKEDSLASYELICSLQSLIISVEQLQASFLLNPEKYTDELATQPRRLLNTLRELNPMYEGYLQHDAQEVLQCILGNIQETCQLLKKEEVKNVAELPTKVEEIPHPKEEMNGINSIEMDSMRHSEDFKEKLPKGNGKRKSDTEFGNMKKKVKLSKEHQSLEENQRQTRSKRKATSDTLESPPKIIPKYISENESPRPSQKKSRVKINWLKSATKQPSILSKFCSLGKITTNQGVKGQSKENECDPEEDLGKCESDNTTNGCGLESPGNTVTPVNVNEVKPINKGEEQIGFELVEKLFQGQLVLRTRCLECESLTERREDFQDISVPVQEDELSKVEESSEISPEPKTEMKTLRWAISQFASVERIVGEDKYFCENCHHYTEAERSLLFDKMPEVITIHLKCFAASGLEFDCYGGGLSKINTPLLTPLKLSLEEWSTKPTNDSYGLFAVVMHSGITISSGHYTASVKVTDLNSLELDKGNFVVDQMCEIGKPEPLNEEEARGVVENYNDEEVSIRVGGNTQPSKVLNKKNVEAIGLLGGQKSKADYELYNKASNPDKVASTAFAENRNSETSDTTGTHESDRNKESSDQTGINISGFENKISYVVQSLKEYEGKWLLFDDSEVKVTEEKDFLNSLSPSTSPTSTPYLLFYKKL
# Alpha-galactosidase A (Homo sapiens), sequence (P06280 whole entry, looked up): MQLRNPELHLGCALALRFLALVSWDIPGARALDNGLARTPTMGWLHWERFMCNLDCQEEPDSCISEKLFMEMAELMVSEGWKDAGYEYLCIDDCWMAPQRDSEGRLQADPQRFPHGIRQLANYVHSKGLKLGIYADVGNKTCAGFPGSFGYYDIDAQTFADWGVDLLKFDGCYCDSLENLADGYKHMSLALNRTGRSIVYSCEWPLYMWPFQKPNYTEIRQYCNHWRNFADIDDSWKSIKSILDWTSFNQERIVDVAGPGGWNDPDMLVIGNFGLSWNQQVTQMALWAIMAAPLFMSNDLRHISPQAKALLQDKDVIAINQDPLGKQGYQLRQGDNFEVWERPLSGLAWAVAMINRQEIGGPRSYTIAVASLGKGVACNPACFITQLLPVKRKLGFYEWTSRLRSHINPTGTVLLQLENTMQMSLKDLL
# ATP-dependent 6-phosphofructokinase (Trypanosoma brucei brucei), sequence (O15648 whole entry, looked up): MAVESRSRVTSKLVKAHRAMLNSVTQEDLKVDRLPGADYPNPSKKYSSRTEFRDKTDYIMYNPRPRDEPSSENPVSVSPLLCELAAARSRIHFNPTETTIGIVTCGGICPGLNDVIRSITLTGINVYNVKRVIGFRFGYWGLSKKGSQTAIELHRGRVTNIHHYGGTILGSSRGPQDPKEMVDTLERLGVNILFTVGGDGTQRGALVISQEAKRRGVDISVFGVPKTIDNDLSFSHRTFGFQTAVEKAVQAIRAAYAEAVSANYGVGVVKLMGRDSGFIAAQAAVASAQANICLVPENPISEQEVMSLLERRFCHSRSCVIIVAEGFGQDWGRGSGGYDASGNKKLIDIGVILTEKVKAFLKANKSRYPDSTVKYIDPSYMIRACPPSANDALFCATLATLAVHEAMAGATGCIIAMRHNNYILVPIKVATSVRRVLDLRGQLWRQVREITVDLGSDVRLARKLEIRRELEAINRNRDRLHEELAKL
smiles,measurement,setting,value
CC(C)C[C@H](NC(=O)[C@@H]1O[C@H]1C(=O)O)C(=O)NCCCCN=C(N)N,outcome,[1],inactive
same,outcome,[2],inactive
C[C@]1(C2CCCC2)Cc2cc(OCC(=O)O)c(Cl)c(Cl)c2C1=O,outcome,[1],inactive
same,outcome,[2],inactive
C=C1C[C@]23C[C@@]1(O)CC[C@H]2[C@@]12C=C[C@H](O)[C@@](C)(C(=O)O1)[C@H]2[C@@H]3C(=O)O,outcome,[3],inactive
same,outcome,[4],inactive
same,outcome,[5],inactive
COc1ccc(CCC(=O)c2c(O)cc(O[C@@H]3O[C@H](CO)[C@@H](O)[C@H](O)[C@H]3O[C@@H]3O[C@@H](C)[C@H](O)[C@@H](O)[C@H]3O)cc2O)cc1O,outcome,[3],inactive
same,outcome,[4],inactive
same,outcome,[5],inactive
same,outcome,[6],inactive
same,outcome,[7],inactive
CCc1cccc2c3c([nH]c12)[C@@](CC)(CC(=O)O)OCC3,"activity change, negative = inhibition",[8]; at 25.7 µM (top of the series),-1.67% (inactive)
same,max response,[8]; measured here: cell count channel max response,8.85%
same,max response,[8]; measured here: lipid channel max response,4.97%
CCOC(=O)C(CCc1ccccc1)NC(C)C(=O)N1Cc2ccccc2CC1C(=O)O (stereo not given),outcome,[9],inactive
same,outcome,[10],inactive
O=C(/C=C/C=C/c1ccc2c(c1)OCO2)N1CCCCC1,outcome,[10],inactive
same,outcome,[6],inactive
same,outcome,[7],inactive
